{"source": "PubChem BioAssay AID463165", "about": "(Johns Hopkins Ion Channel Center, 2010)", "note": "In all, about 310,000 compounds went through this assay and about 1,400 (0.45%) were called active.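 The calls were made as follows: active = B-score, a plate-corrected calcium signal, over three deviations above library mean, with baseline fluorescence within five deviations of library mean; inactive = the rest.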 The entries come from a sample that favours actives as a whole."}
{"biological_target": "Regulator of G-protein signaling 4 (Homo sapiens) (UniProt P49798)", "sequence (P49798 whole entry, looked up)": "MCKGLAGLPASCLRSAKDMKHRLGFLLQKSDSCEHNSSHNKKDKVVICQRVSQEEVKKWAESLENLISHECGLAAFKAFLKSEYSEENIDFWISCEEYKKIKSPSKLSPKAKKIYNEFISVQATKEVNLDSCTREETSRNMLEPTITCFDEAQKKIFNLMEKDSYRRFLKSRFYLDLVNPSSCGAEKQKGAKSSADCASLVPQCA", "experiment": "blockers of RGS4 function in M3R calcium signaling – cell-based, HEK293 M3R inducible RGS4, calcium flux, primary screen (AID 463165);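 also: RGS4 expression induced by doxycycline in cells with stable M3 receptor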;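 as to B-score: B-score is computed from the integrated fluorescence ratio over baseline after carbachol; higher B-score means a larger calcium signal and so more RGS4 inhibition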", "conditions": "Fluo-4 calcium flux, at 10 µM, triggered by carbachol at its EC20; hits give high values"}
{"smiles": "CC(=O)NCC(O)c1ccc([N+](=O)[O-])cc1", "note": "(stereo unspecified)", "B-score": "inactive"}
{"smiles": "O=C(CSC1=NS(=O)(=O)c2cc(F)ccc2N1)Nc1ccccc1F", "B-score": "inactive"}
{"smiles": "CCOC(=O)C1CCN(C(c2cc3cc(C)cc(C)c3[nH]c2=O)c2nnnn2C2CCCCC2)CC1", "note": "(stereo unspecified)", "B-score": "6.12 (active)"}
{"smiles": "COc1ccc(NC(=O)/C(Cl)=C(/Cl)S(=O)Cc2ccc(C)cc2)cn1", "note": "(stereo unspecified)", "B-score": "5.83 (active)"}
{"smiles": "O=C(O)c1cccc(S(=O)(=O)Nc2ccc(O)cc2Sc2nc3ccccc3s2)c1", "B-score": "inactive"}
{"smiles": "[O-][n+]1ccc(OCc2ccccc2)cc1", "B-score": "inactive"}
{"smiles": "CCn1c(O)c2ccc(C(=O)N=NC(=O)c3cccnc3)cc2c1O", "B-score": "inactive"}
{"smiles": "COc1ccc(C(=O)/C=C/c2cccnc2)c(OC)c1", "B-score": "inactive"}
{"smiles": "Cc1ccc2nc(-c3ccc(NC(=O)CN(C)S(=O)(=O)c4ccccc4)cc3)sc2c1", "B-score": "inactive"}
{"smiles": "CCOC(=O)C1=NN(c2ccc(Cl)cc2)/C(=C/C2=NCCc3cc(OC)c(OC)cc32)S1", "B-score": "4.81 (active)"}
{"smiles": "CC(=O)Nc1ccc(Nc2c([N+](=O)[O-])cc(S(C)(=O)=O)cc2[N+](=O)[O-])cc1", "B-score": "inactive"}
{"smiles": "O=C(/C=C/c1ccc(Cl)c([N+](=O)[O-])c1)c1cccnc1", "B-score": "11 (active)"}
{"smiles": "CC(C)c1cc(C(=O)N/N=C/C(Br)=C/c2ccccc2)n[nH]1", "B-score": "inactive"}
{"smiles": "CC1=NOC(=O)/C1=C\\c1ccccc1", "B-score": "inactive"}
{"smiles": "COc1ccc(C2C(C#N)=C(/N=C/N3CCOCC3)OC3=C2C(=O)CC(C)(C)C3)cc1OC", "note": "(stereo unspecified)", "B-score": "inactive"}
{"smiles": "O=C(N/N=C/c1cc(Cl)cc([N+](=O)[O-])c1O)C(O)(c1ccccc1)c1ccccc1", "B-score": "inactive"}
{"smiles": "Cc1c(NC(=O)c2cc(-c3ccc(Br)cc3)on2)c(=O)n(-c2ccccc2)n1C", "B-score": "inactive"}
{"smiles": "CCCCCN(C(=O)CCC(=O)OCC(=O)NC1CCC(C)CC1)c1c(N)n(CCCC)c(=O)[nH]c1=O", "note": "(stereo unspecified)", "B-score": "inactive"}
{"smiles": "Cc1cc(-c2n[nH]c(=S)n2/N=C/C(Br)=C/c2ccccc2)n[nH]1", "B-score": "7.31 (active)"}
{"smiles": "COc1ccc(C(F)(F)F)cc1N/C=C\\c1nnnn1-c1ccc(C)cc1", "B-score": "inactive"}
{"smiles": "Cc1ccc(N(C(=O)c2ccc(S(=O)(=O)N(C)C)cc2)C2C=CS(=O)(=O)C2)cc1", "note": "(stereo unspecified)", "B-score": "inactive"}
{"smiles": "O=C(OCc1ccc([N+](=O)[O-])cc1)C1CC(=O)N(Cc2ccccc2Cl)C1", "note": "(stereo unspecified)", "B-score": "inactive"}
{"smiles": "O=C(c1n[nH]c2c1CCC2)N1CCCC(Nc2cccc(F)c2)C1", "note": "(stereo unspecified)", "B-score": "inactive"}
{"smiles": "CCOc1ccccc1NC(=O)Cc1cccs1", "B-score": "inactive"}
{"smiles": "C=CCSc1nc(N)cc(=O)[nH]1", "B-score": "inactive"}
{"smiles": "COc1cc(/C=C2/C(=O)NN(c3cccc(Cl)c3)C2=O)cc(Br)c1O", "B-score": "5.61 (active)"}
{"smiles": "COC(=O)C1CCN(C(=O)c2cc(=O)[nH]c3ccccc23)CC1", "B-score": "5.3 (active)"}
{"smiles": "CC(=O)c1ccc2c(c1)c1ccccc1n2CC(C)C", "B-score": "inactive"}
{"smiles": "COCCc1nn2c(=O)cc(COC(=O)c3cc(OC)c(OC)c(OC)c3)nc2s1", "B-score": "inactive"}
{"smiles": "Oc1ccc(Br)cc1C=Nc1ccc2[nH]ncc2c1", "B-score": "inactive"}
{"smiles": "Clc1ccc(Nc2ncnc3c2nnn3Cc2ccccc2)cc1", "B-score": "inactive"}
